Data as given in PubChem BioAssay.
The source made the active and inactive calls. Unless noted, how the calls were made is not given here.

How the values were obtained:
[1] = HepG2 liver cancer cell viability effects, profiling panel, resazurin fluorescence, 24 h, PK04 Diversity Set (AID 1172); conditions: higher = more signal
[2] = basal S. cerevisiae growth modulation, no modifier, primary screen, OD600, strain BY4716, 24 h, basal condition (AID 1173); conditions: OD600, 24 h, higher = more signal, called active from +8 up or from −8 down
[3] = MM1S myeloma cell viability, profiling panel, resazurin fluorescence, basal, 24 h, PK04 Diversity Set (AID 1174); conditions: higher = more signal, called active from +8 up or from −8 down;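 further: MM1S multiple myeloma cell line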
[4] = molecular target: Dihydroorotate dehydrogenase (quinone), mitochondrial (Plasmodium falciparum (isolate 3D7)) (UniProt Q08210); assay: PfDHODH enzyme inhibitors, primary screen, biochemical, C-terminal His tag, absorbance 600 nm (AID 1175); conditions: DCIP absorbance 600 nm, higher = more signal, called active from +8 up or from −8 down;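 further: recombinant parasite enzyme with a five histidine tag at its C terminus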
Sequence of Dihydroorotate dehydrogenase (quinone), mitochondrial (Plasmodium falciparum (isolate 3D7)) (Q08210 whole entry, looked up): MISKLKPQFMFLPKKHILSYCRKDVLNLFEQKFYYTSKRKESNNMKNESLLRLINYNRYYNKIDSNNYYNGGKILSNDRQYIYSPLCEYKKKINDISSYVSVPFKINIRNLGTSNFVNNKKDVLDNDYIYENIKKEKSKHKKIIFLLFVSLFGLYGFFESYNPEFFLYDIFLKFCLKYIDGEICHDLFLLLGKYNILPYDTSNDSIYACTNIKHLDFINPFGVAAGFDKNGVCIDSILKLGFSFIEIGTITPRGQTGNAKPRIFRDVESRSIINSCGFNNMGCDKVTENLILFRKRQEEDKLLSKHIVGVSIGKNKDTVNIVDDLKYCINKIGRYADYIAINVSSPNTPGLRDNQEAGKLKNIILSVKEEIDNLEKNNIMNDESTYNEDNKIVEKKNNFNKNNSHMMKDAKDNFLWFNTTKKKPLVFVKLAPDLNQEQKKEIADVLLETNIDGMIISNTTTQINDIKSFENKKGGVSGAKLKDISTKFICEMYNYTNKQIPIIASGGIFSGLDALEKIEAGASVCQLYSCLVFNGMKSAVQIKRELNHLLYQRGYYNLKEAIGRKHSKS

[5] = P. aeruginosa biofilm formation inhibitors, primary screen, strain PAO1, LB-PBS medium, absorbance 600 nm (AID 1176); conditions: P. aeruginosa PAO1 growth/biofilm, A600, 12 h; higher = more signal
[6] = S. cerevisiae RM11-1a growth modifiers, primary screen, strain RM11-1a, OD600, basal, 24 h (AID 1177); conditions: OD600, 24 h, higher = more signal, called active from +8 up or from −8 down;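 further: cultures grown under basal conditions with no added stressor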
[7] = E. coli acrAB mutant growth effects, primary screen, E. coli filamentation inducers, strain DRC39, OD650, 24 h (AID 1178); conditions: higher = more signal, called active from +8 up or from −8 down;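 further: growth measured as culture turbidity by optical density at 650 nm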
[8] = E. coli acrAB mutant growth effects, primary screen, E. coli filamentation inducers, strain DRC39, OD650, 48 h (AID 1179);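 further: screen aims at cell division blockers that make cells filament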; conditions: E. coli DRC39 delta-acrAB growth, higher = more signal, called active from +8 up or from −8 down
[9] = RPMI8226 myeloma cell viability, profiling panel, resazurin fluorescence, basal, 24 h, PK04 Diversity Set (AID 1180); conditions: higher = more signal;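 further: RPMI8826 multiple myeloma cell line at 5000 cells per well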
[10] = molecular target: E3 ubiquitin-protein ligase XIAP (Homo sapiens) (UniProt P98170); assay: XIAP binders, primary screen, biophysical, small-molecule microarray, fluorescence 635 nm (AID 1181); conditions: small-molecule microarray binding, higher = more signal;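 further: score merges 667 nm emission and signal to noise over triplicate slides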
Sequence of E3 ubiquitin-protein ligase XIAP (Homo sapiens) (P98170 whole entry, looked up): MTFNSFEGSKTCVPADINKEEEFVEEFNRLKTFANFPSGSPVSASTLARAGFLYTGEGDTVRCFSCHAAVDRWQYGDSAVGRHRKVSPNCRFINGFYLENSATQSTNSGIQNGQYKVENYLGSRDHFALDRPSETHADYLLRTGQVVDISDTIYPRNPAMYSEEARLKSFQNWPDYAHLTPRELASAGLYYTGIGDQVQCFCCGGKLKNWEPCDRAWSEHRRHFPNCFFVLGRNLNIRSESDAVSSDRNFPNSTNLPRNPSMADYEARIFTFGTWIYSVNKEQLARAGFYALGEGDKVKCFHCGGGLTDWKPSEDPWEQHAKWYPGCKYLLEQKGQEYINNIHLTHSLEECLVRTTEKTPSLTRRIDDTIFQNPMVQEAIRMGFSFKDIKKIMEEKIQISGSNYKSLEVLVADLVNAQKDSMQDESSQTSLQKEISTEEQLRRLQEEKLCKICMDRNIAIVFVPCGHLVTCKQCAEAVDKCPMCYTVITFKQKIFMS

[11] = system: XIP peptide (Xip251-270) binding; assay: small-molecule binders of XIP peptide, primary screen, biochemical, small-molecule microarray, fluorescence 635/667 nm, 0.1 µg/mL protein (AID 1182); conditions: fluorescent protein binding, 635 nm, higher = more signal, called active from +8 up or from −8 down
[12] = system: XIP peptide (Xip251-270); assay: small-molecule binders of XIP peptide, primary screen, biochemical, small-molecule microarray, fluorescence 635/667 nm, 0.5 µg/mL protein (AID 1183); conditions: small-molecule microarray binding, fluorescence 635 nm; higher = more signal
[13] = Plasmodium falciparum growth inhibition, primary screen, strain 3D7, DAPI fluorescence, 100 nL (AID 1184);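 further: parasites grown inside human red blood cells in medium with human serum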; conditions: P. falciparum 3D7 growth, 3 d, higher = more signal
[14] = molecular target: Homeobox protein Hox-A13 (Mus musculus) (UniProt Q62424); assay: inhibitors of HoxA13-DNA binding, primary screen, biochemical, fluorescence polarization, labeled oligonucleotide (AID 1185); conditions: 15 min, higher = more signal, called active from +8 up or from −8 down
Sequence of Homeobox protein Hox-A13 (Mus musculus) (Q62424 whole entry, looked up): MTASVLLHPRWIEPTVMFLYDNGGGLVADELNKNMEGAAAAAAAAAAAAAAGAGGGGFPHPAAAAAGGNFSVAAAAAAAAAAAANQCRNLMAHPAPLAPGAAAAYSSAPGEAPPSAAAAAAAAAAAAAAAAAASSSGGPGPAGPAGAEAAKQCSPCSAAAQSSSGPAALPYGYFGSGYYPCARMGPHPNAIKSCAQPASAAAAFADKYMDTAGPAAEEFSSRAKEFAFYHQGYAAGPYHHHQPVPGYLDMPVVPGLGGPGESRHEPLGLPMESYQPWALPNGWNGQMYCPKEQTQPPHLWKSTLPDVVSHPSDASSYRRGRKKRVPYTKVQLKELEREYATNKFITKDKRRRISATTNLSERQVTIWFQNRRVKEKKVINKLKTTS

[15] = inhibitors of hydroxyurea-induced Chk1 phosphorylation, primary screen, imaging, HeLa, phospho-Chk1 antibody, percent positive cells (AID 1186); conditions: hydroxyurea-induced phospho-Chk1 immunofluorescence imaging, higher = more signal
[16] = inhibitors of hydroxyurea-induced Chk1 phosphorylation, primary screen, imaging, HeLa, phospho-Chk1 nuclear intensity (AID 1187); conditions: hydroxyurea-induced phospho-Chk1 immunofluorescence imaging, higher = more signal

Row | Compound | z-score [1] | z-score [2] | z-score [3] | composite z-score [4] | z-score [5] | z-score [6] | z-score [7] | z-score [8] | z-score [9] | composite z-score [10] | composite z-score [11] | composite z-score [12] | z-score [13] | z-score [14] | z-score [15] | z-score [16]
1 | C=CCNC(=O)[C@@H]1[C@H]2C(=O)O[C@H](c3ccccc3)[C@H](c3ccccc3)N2[C@H](c2ccc(OCCO)cc2)[C@@]12C(=O)Nc1ccc(C#CCCO)cc12 | -0.13 | 1.02 (inactive) | -0.185 (inactive) | -1.24 (inactive) | 1.66 (inactive) | -0.114 (inactive) | -0.194 (inactive) | 0.184 (inactive) | -0.114 | -0.157 | 0.95 (inactive) | 0.77 | -1.02 | -3.63 (inactive) | 0.0523 (inactive) | 0.205 (inactive)
2 | COc1ccc([C@H]2C[C@H]3C(Br)=C[C@@H]2C(=O)[C@]32CO2)cc1 | 0.158 | -6.22 (inactive) | -0.0566 (inactive) | 1.03 (inactive) | -0.647 (inactive) | 0.844 (inactive) | 1.75 (inactive) | 0.406 (inactive) | 0.869 | -0.0292 | -0.244 (inactive) | -0.22 | -0.518 | -0.444 (inactive) | 0.0297 (inactive) | -0.237 (inactive)
3 | CCN(CC)c1ccc(N2CC=CC34O[C@@H]5/C=C\CCC(C)OC(=O)C5[C@H]3C(=O)N(C(CO)C(C)C)[C@@H]4C2=O)cc1 (stereo partly drawn) | -0.364 | 0.0948 (inactive) | 0.509 (inactive) | -2.68 (inactive) | -0.525 (inactive) | -0.185 (inactive) | 0.496 (inactive) | 0.767 (inactive) | 0.259 | 0.0049 | 0.0003 (inactive) | -0.431 | -0.214 | -6.03 (inactive) | 0.0858 (inactive) | 0.0174 (inactive)
4 | CN1C(=O)C2C=CC(C(O)c3ccc(-c4ccccc4)s3)N(N(c3ccccc3)c3ccccc3)C2C1=O (stereo not drawn) | -0.748 | -0.215 (inactive) | -0.609 (inactive) | -0.585 (inactive) | 1.23 (inactive) | 0.512 (inactive) | -0.554 (inactive) | -0.24 (inactive) | -0.109 | 0.174 | 0.254 (inactive) | 0.322 | 0.33 | 0.329 (inactive) | 0.288 (inactive) | -0.108 (inactive)
5 | O=C1C2C=CC(C(O)C3CCCCC3)N(Nc3ccc([N+](=O)[O-])cc3)C2C(=O)N1c1ccccc1 (stereo not drawn) | -1.13 | 0.581 (inactive) | -0.772 (inactive) | 1.14 (inactive) | 0.409 (inactive) | 1.09 (inactive) | -0.915 (inactive) | -1.96 (inactive) | -0.675 | 0.242 | -0.375 (inactive) | 0.526 | -1.5 | -2.33 (inactive) | -0.0882 (inactive) | -0.177 (inactive)
6 | CCCC=C(CCC)[C@@H](NS(=O)(=O)c1cccs1)c1ccc(C(=O)OC)cc1 | -0.395 | 0.91 (inactive) | 1.18 (inactive) | 0.335 (inactive) | 0.535 (inactive) | 1.59 (inactive) | 0.588 (inactive) | -0.424 (inactive) | -5.85 | 0.0248 | 0.219 (inactive) | 0.507 | -0.677 | -3.19 (inactive) | -0.284 (inactive) | 0.0089 (inactive)
7 | CC1(C)[C@@H]2CC(C(O)C3C=CC4C(=O)N(c5ccccc5)C(=O)C4N3Nc3ccccc3)=C[C@H]1C2 (stereo partly drawn) | 0.0594 | -3.01 (inactive) | -0.852 (inactive) | 0.232 (inactive) | 0.711 (inactive) | -0.0064 (inactive) | -0.441 (inactive) | -0.328 (inactive) | -1.08 | 0.169 | 0.386 (inactive) | 0.576 | -0.0796 | -3.65 (inactive) | -0.583 (inactive) | -0.715 (inactive)
8 | COC(=O)[C@@]1(Cc2ccccc2)[C@H]2c3cc(C(=O)N4CCCC4)n(CC4CC4)c3C[C@H]2CN1C(=O)c1ccccc1 | -1.34 | 1.38 (inactive) | -1.75 (inactive) | -0.0475 (inactive) | 0.936 (inactive) | 1.25 (inactive) | -0.889 (inactive) | -1.44 (inactive) | -2.27 | 0.637 | 0.258 (inactive) | 0.628 | -1.79 | -5.17 (inactive) | 0.874 (inactive) | 0.76 (inactive)
9 | C=CCNC(=O)[C@H]1[C@@H]2C(=O)O[C@@H](c3ccccc3)[C@@H](c3ccccc3)N2[C@@H](c2ccc(OCCO)cc2)[C@]12C(=O)Nc1ccc(C#CC3=CCCCC3)cc12 | 0.735 | 2.06 (inactive) | -1.21 (inactive) | 0.472 (inactive) | 0.269 (inactive) | 2.97 (inactive) | 0.0358 (inactive) | -0.198 (inactive) | -2.77 | 0.0435 | 0.116 (inactive) | 0.731 | -1.19 | 3.25 (inactive) | 0.151 (inactive) | 0.359 (inactive)
10 | CS(=O)(=O)CCOC(=O)C1=CC(CCCO)=CC(c2ccc(CN3CCCC3)cc2)N(Cc2cc3c(cc2Br)OCO3)C=C1C(=O)OCCS(C)(=O)=O (stereo not drawn) | 0.0305 | -3.3 (inactive) | 0.56 (inactive) | -4.55 (inactive) | -0.66 (inactive) | 0.526 (inactive) | 0.549 (inactive) | 0.325 (inactive) | 1.31 | -0.0773 | 0.597 (inactive) | 0.732 | -2.66 | -0.776 (inactive) | -1.45 (inactive) | -0.549 (inactive)
11 | CCOC(=O)C1=CCC(c2ccc(C)cc2)N(S(=O)(=O)c2ccc(C)cc2)C1 (stereo not drawn) | 0.28 | 1.94 (inactive) | -0.714 (inactive) | -0.526 (inactive) | 0.173 (inactive) | 1.03 (inactive) | -0.764 (inactive) | -0.56 (inactive) | -1.63 | 0.128 | 0.34 (inactive) | 0.46 | -1.65 | -2.32 (inactive) | 0.283 (inactive) | 0.449 (inactive)
12 | COc1ccc(C(O)C2C=CC3C(=O)N(c4ccccc4)C(=O)C3N2Nc2ccccc2F)cc1OCc1ccccc1 (stereo not drawn) | -0.299 | -0.737 (inactive) | -1.66 (inactive) | -0.318 (inactive) | 1.11 (inactive) | -0.0242 (inactive) | -0.472 (inactive) | 0.226 (inactive) | -1.55 | 0.0158 | 1.26 (inactive) | 0.698 | -0.193 | -0.0495 (inactive) | -0.75 (inactive) | -1.22 (inactive)
13 | O=C1O[C@@H](c2ccccc2)[C@@H](c2ccccc2)N2[C@@H](c3ccccc3OCCO)[C@]3(C(=O)Nc4ccc(C#CC5=CCCCC5)cc43)[C@@H](C(=O)Nc3nc4ccccc4s3)[C@H]12 | 0.482 | 1.26 (inactive) | -0.785 (inactive) | -1.7 (inactive) | 2.84 (inactive) | 1.34 (inactive) | -0.583 (inactive) | -1.05 (inactive) | -1.2 | -0.234 | 0.705 (inactive) | 0.824 | -2.09 | -12.1 (active) | -0.183 (inactive) | -0.161 (inactive)
14 | C=CCOC(=O)[C@@H]1[C@H]2C(=O)O[C@H](c3ccccc3)[C@H](c3ccccc3)N2[C@H](c2ccc(OCCOC(=O)[C@@H]3C[C@@H]4C(=O)N[C@@H](CCCC[N+](C)(C)C)C(=O)N4[C@@H]3c3cccc(OCCO)c3)cc2)[C@@]12C(=O)Nc1ccc(I)cc12 | 1.34 | -1.21 (inactive) | -0.669 (inactive) | -5.39 (inactive) | 1.18 (inactive) | 1.98 (inactive) | -0.62 (inactive) | -0.659 (inactive) | -0.847 | -0.126 | 1.18 (inactive) | 0.786 | 0.0875 | 6.23 (inactive) | -0.558 (inactive) | 0.16 (inactive)
15 | CN(C)C(=O)[C@]1(Cc2ccccc2N=[N+]=[N-])N=C(c2ccc(OCCCO)cc2)O[C@@H]1c1ccccc1 | 0.0707 | -1.87 (inactive) | -0.597 (inactive) | 0.209 (inactive) | -1.49 (inactive) | 0.504 (inactive) | 0.651 (inactive) | 1.15 (inactive) | 0.0542 | -0.141 | 1.03 (inactive) | 0.383 | -2.02 | -6.21 (inactive) | -0.879 (inactive) | -1.26 (inactive)
16 | [N-]=[N+]=Nc1ccccc1C[C@@]1(C(=O)NCCN2CCOCC2)N=C(c2ccc(OCCCO)cc2)O[C@@H]1c1ccccc1 | -0.139 | -4.41 (inactive) | -0.599 (inactive) | 0.842 (inactive) | -0.347 (inactive) | -0.0653 (inactive) | 0.655 (inactive) | 0.745 (inactive) | -0.125 | 0.0831 | 0.58 (inactive) | 0.827 | -2.33 | -4.23 (inactive) | -0.785 (inactive) | -1.11 (inactive)
17 | COc1cc2c(cc1OC)CN(C(=O)[C@H]1[C@@H]3C(=O)O[C@@H](c4ccccc4)[C@@H](c4ccccc4)N3[C@@H](c3ccc(O)cc3)[C@]13C(=O)Nc1ccc(C#CCNC(N)=O)cc13)CC2 | 0.543 | 0.16 (inactive) | 0.187 (inactive) | -2.16 (inactive) | 0.305 (inactive) | 0.0092 (inactive) | 0.537 (inactive) | 0.0455 (inactive) | 0.592 | -0.202 | -0.564 (inactive) | 0.497 | -0.599 | -1.24 (inactive) | -0.192 (inactive) | -0.245 (inactive)
18 | C[C@@H]1ON(c2cccc(C(=O)OC(C)(C)C)c2)[C@H](c2ccc(Br)cc2)[C@H]1C(=O)N1C(=O)OC[C@H]1Cc1ccccc1 | 0.0192 | 0.724 (inactive) | 0.433 (inactive) | 1.17 (inactive) | -0.295 (inactive) | 0.872 (inactive) | -0.741 (inactive) | -0.472 (inactive) | 1.25 | 0.127 | 0.543 (inactive) | 0.615 | -0.829 | -0.923 (inactive) | 0.0511 (inactive) | 0.176 (inactive)
